Data on ten molecules can be found in PubChem BioAssay (NCI).

Structures are written as SMILES. This is part of a sample that, as a whole, favours compounds with a hit. Of some 83,000 tested, about 20% had one in any assay.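 Compound tested at a single concentration for 48 hours in 96-well plates; a percent growth value below 10 was scored as active.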 Unmarked numbers belong to inactive results. The source made the active and inactive calls.

Some test systems named below: NCI-H23 lung; NCI-H226 lung; NCI-H322M lung; HOP-62 NSCLC; HOP-92 NSCLC; NCI-H522 lung; A549/ATCC NSCLC; 786-0 renal; COLO 205 colon.
What all share (assay): NCI-60 one-dose screen, 48 h (100 = growth as untreated, 0 = no growth, -100 = all killed)
What all share (settings): 10 µM unless noted

In the case of `NC(=Nc1ccc(N)cc1)C(N)=Nc1ccc(N)cc1`, the growth in the experiment on NCI-H23 lung is 108%; in the experiment with NCI-H226 lung, 94.4%; in the experiment on NCI-H322M lung, 105%; in the experiment on HOP-62 NSCLC, 107%; in the experiment with HOP-92 NSCLC, 112%; with NCI-H522 lung, 111%. In addition, the values for the growth in the experiment on A549/ATCC NSCLC and in the experiment with 786-0 renal were 68.4% and 99.6%, respectively.
`C=C(C)[C@@H]1CC[C@]2(CO)CC[C@]3(C)[C@H](CC[C@@H]4[C@@]5(C)C=C(C#N)C(=O)C(C)(C)[C@@H]5CC[C@]43C)[C@@H]12`: the growth is 16.6% in the experiment with NCI-H23 lung; 25.6% in the experiment with NCI-H226 lung; 21.4% in the experiment with NCI-H322M lung; 23.2% with HOP-62 NSCLC; 8.38% (active) in the experiment with HOP-92 NSCLC; 24.1% with NCI-H522 lung. The results for the growth in the experiment with A549/ATCC NSCLC and in the experiment on 786-0 renal were 12.6% and 14.8%, respectively.
Take `Nc1c(C(=O)c2ccccc2)nnc2ncnn12`: the growth is 95.6% in the experiment with NCI-H23 lung; 94.5% in the experiment with NCI-H226 lung; 98.2% in the experiment on NCI-H322M lung; 97% in the experiment with HOP-62 NSCLC; 95.2% in the experiment on HOP-92 NSCLC; 88.5% in the experiment on NCI-H522 lung. The results for the growth in the experiment with A549/ATCC NSCLC, in the experiment on 786-0 renal and in the experiment with COLO 205 colon were 95.2%, 97.2% and 103%, respectively.
For the molecule `CC(C)c1ccc(C(=O)OC(=O)c2ccc(C(C)C)cc2)cc1`, the growth was 86.4% with NCI-H23 lung; 97.9% in the experiment with NCI-H226 lung; 88.8% in the experiment with NCI-H322M lung; 86.2% in the experiment on HOP-62 NSCLC; 87.8% in the experiment with HOP-92 NSCLC; 85.3% in the experiment on NCI-H522 lung. For the same molecule, the values for the growth with A549/ATCC NSCLC and in the experiment on 786-0 renal were 103% and 95.8%, respectively.
In the case of `c1ccc2c(c1)nc(-n1ccnc1)c1nc3ccccc3n12`, the growth in the experiment on NCI-H23 lung was 65.8%; in the experiment on NCI-H226 lung it was 65.7%; with NCI-H322M lung it was 71.9%; in the experiment on HOP-62 NSCLC, 47.9%; in the experiment on HOP-92 NSCLC, 80.9%; with NCI-H522 lung it was 26.9%. Also, the growth in the experiment with A549/ATCC NSCLC is 54.3%; in the experiment with 786-0 renal it was 73.1%.
Regarding `COc1cc(-c2cccc([N+](=O)[O-])c2)c(-c2nc(-c3ccccc3)c(-c3ccccc3)n2C2CC2)cc1OC`, the growth was 68% with NCI-H23 lung; 62.5% with NCI-H226 lung; 71.9% with NCI-H322M lung; 92.6% with HOP-62 NSCLC; 34.6% in the experiment on HOP-92 NSCLC; 44% with NCI-H522 lung. The growth is 44.7% in the experiment on A549/ATCC NSCLC and 73.3% in the experiment on 786-0 renal.
`Cn1c(NCCc2ccc(O)c(O)c2)nc2c1c(=O)n(Cc1ccc(Cl)cc1)c(=O)n2C`: the growth in the experiment on NCI-H23 lung is 79.1%; in the experiment with NCI-H226 lung, 84.5%; in the experiment on NCI-H322M lung, 77.2%; in the experiment on HOP-62 NSCLC, 88.5%; with HOP-92 NSCLC it was 47.1%; in the experiment on NCI-H522 lung it was -10.7% (active). Moreover, the growth in the experiment on A549/ATCC NSCLC is 104%; in the experiment with 786-0 renal it was 92.1%.
Consider `Nc1ccc(S(=O)(=O)Nc2ccsc2-c2nc(-c3ccccc3)no2)cc1`, for which the growth with NCI-H23 lung is 83.5%; with NCI-H226 lung it was 84.5%; in the experiment with NCI-H322M lung, 83.3%; in the experiment with HOP-62 NSCLC, 35.8%; in the experiment on HOP-92 NSCLC, 62.2%; in the experiment on NCI-H522 lung, 30.2%. For the same molecule, the growth in the experiment with A549/ATCC NSCLC was 42.7%; in the experiment with 786-0 renal, 86%.
On to `C[C@@H]1CC[C@@H]2[C@@H]1[C@H](OC(=O)c1ccc3ccccc3c1)[C@]1(C3CCCCC3)C[C@@H](OC(=O)CO)[C@@]2(C)O1`, for which the growth in the experiment on NCI-H23 lung is 65.1%; with NCI-H226 lung it was 51.8%; with NCI-H322M lung, 81.5%; with HOP-62 NSCLC it was 68%; with HOP-92 NSCLC, 34.9%; in the experiment on NCI-H522 lung, 49.4%. In addition, the growth is 48.8% in the experiment with A549/ATCC NSCLC and -7.27% (active) with 786-0 renal.
In the case of `CN(C)CCn1cc(-c2ccc3c(Nc4ccc(CC(=O)Nc5cccc(F)c5)cc4)ncnc3c2)cn1`, the growth with NCI-H23 lung was -57.2% [30 µM] (active); in the experiment on NCI-H226 lung, -36.7% [30 µM] (active); in the experiment with NCI-H322M lung it was -94.5% [30 µM] (active); in the experiment on HOP-62 NSCLC it was -23.2% [30 µM] (active); with HOP-92 NSCLC it was -28.8% [30 µM] (active); in the experiment with A549/ATCC NSCLC it was -41.4% [30 µM] (active). Moreover, the figures for the growth in the experiment on 786-0 renal and in the experiment on COLO 205 colon were -50.8% [30 µM] (active) and -61.8% [30 µM] (active), respectively.
